From PubChem BioAssay AID1159580 (chemical genetic matrix, 2015)
“And” between values parts separate entries of the source, which are not always exact repeats. Equal values may be shown once. About 2,000 (36%) of roughly 5,500 compounds were called active. About 18% were inconclusive and are not listed. Cut-off read from the data, not from the text of the source: active = normalized growth mostly below about 0.91 (no sharp cut-off); inconclusive = no clear call, values can overlap the other calls; inactive = mostly above about 0.92. The list shows a part of the results.

Test: chemical genetic growth profiling, strain panel (AID 1159580);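 note: tested at 20 µM; growth read once vehicle control cultures reached saturation at 30 °C; 1 = growth at the plate median or of vehicle wells; lower values mean less growth of the strain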
Details: S. cerevisiae deletion strains, growth OD

Measured: normalized growth

OC[C@H]1O[C@@H](O[C@@H]2[C@@H](CO)O[C@](O)(CO)[C@H]2O)[C@H](O)[C@@H](O)[C@H]1O
inactive: locus YAL021C, strain ccr4, hits give low values 1.02 | locus YAL026C, strain drs2, hits give low values 1.01 | locus YAL030W, strain snc1, hits give low values 1 | locus YBL061C, strain skt5, hits give low values 1.02 | locus YBR009C, strain hhf1, hits give low values 1.01 | locus YBR021W, strain FUR4, hits give low values 0.983 | locus YBR023C, strain chs3, hits give low values 0.995 | locus YBR171W, strain sec66, hits give low values 1.02 | locus YBR229C, strain ROT2, hits give low values 0.986 | locus YBR231C, strain swc5, hits give low values 1.01 | locus YBR279W, strain paf1, hits give low values 1.02 | locus YCL011C, strain gbp2, hits give low values 1.01 | locus YCL016C, strain dcc1, hits give low values 0.985 | locus YCL029C, strain bik1, hits give low values 0.988 | locus YCL069W, strain vba3, hits give low values 1.01 | locus YCR088W, strain abp1, hits give low values 1 | locus YDL005C, strain med2, hits give low values 1.03 | locus YDL035C, strain GPR1, hits give low values 1.01 | locus YDL040C, strain nat1, hits give low values 1.01 | locus YDL074C, strain BRE1, hits give low values 1 | locus YDL101C, strain DUN1, hits give low values 0.988 | locus YDL185W, strain tfp1, hits give low values 0.992 | locus YDL192W, strain arf1, hits give low values 0.993 | locus YDR001C, strain nth1, hits give low values 1.01 | locus YDR069C, strain doa4, hits give low values 1.02 | locus YDR101C, strain arx1, hits give low values 1.01 | locus YDR137W, strain rgp1, hits give low values 1.01 | locus YDR150W, strain NUM1, hits give low values 0.995 | locus YDR159W, strain sac3, hits give low values 1.01 | locus YDR162C, strain NBP2, hits give low values 1.01 | locus YDR195W, strain ref2 1.03 | locus YDR297W, strain sur2, hits give low values 1.01 | locus YDR318W, strain mcm21, hits give low values 0.981 | locus YDR334W, strain swr1, hits give low values 1.01 | locus YDR335W, strain msn5, hits give low values 1.02 | locus YDR388W, hits give low values 0.987 | locus YDR392W, strain spt3, hits give low values 0.949 | locus YDR502C, strain sam2, hits give low values 0.986 | locus YEL003W, strain gim4, hits give low values 1.01 | locus YEL037C, strain rad23, hits give low values 1 | locus YEL061C, strain CIN8 (second series), hits give low values 1.02 | locus YEL061C, strain CIN8, hits give low values 0.995 | locus YER015W, strain faa2, hits give low values 1 | locus YER016W, strain bim1, hits give low values 1.02 | locus YER110C, hits give low values 0.979 | locus YER111C, strain swi4, hits give low values 1 | locus YER155C, strain BEM2 (second series), hits give low values 1.03 | locus YER155C, strain BEM2, hits give low values 0.987 | locus YER167W, strain BCK2, hits give low values 0.995 | locus YFR010W, strain ubp6, hits give low values 1.02 | locus YGL078C, strain dbp3, hits give low values 0.963 | locus YGL086W, strain mad1, hits give low values 1 | locus YGL167C, strain pmr1, hits give low values 1.02 | locus YGL173C, strain kem1, hits give low values 1.01 | locus YGL227W, strain vid30, hits give low values 1.01 | locus YGL240W, strain doc1, hits give low values 1.03 | locus YGL248W, strain PDE1, hits give low values 0.983 | locus YGL253W, strain hxk2, hits give low values 0.99 | locus YGR135W, strain pre9, hits give low values 0.941 | locus YGR252W, strain gcn5, hits give low values 0.944 | locus YHR013C, strain ard1, hits give low values 1.03 | locus YHR027C, strain rpn1, hits give low values 1.01 | locus YHR030C, strain SLT2, hits give low values 0.993 and 0.984 | locus YHR079C, strain IRE1 (second series), hits give low values 0.983 | locus YHR079C, strain IRE1, hits give low values 0.989 | locus YHR094C, strain hxt1, hits give low values 0.979 | locus YHR129C, strain ARP1, hits give low values 0.992 | locus YHR142W, strain chs7, hits give low values 1 | locus YHR200W, strain rpn10, hits give low values 0.978 | locus YIL066C, strain RNR3, hits give low values 0.994 | locus YIL073C, strain SPO22, hits give low values 0.973 | locus YIL125W, strain kgd1, hits give low values 0.978 | locus YIR030C, strain dcg1, hits give low values 0.987 | locus YJL092W, strain hpr5, hits give low values 1.01 | locus YJL095W, strain BCK1 (second series), hits give low values 1.01 | locus YJL095W, strain BCK1, hits give low values 0.977 and 0.994 | locus YJL115W, strain asf1, hits give low values 1.01 | locus YJL129C, strain trk1, hits give low values 1.01 | locus YJL134W, strain LCB3, hits give low values 0.995 | locus YJL154C, strain vps35, hits give low values 1.02 | locus YJL164C, strain tpk1, hits give low values 0.984 | locus YJL166W, strain qcr8, hits give low values 1.01 | locus YJL168C, strain set2, hits give low values 0.976 | locus YJL187C, strain SWE1 (second series), hits give low values 0.993 | locus YJR043C, strain POL32, hits give low values 1.02 | locus YJR066W, strain TOR1, hits give low values 0.942
